Many of the other results were omitted from the sample, so hits are more common in it than they were.
LmPK inhibitor: inhibitors of Leishmania mexicana pyruvate kinase; 290,000 tested, 0.37% active; purified LmPK, Kinase-Glo ATP luminescence, 1 h; Potency, µM (doses to about 57.5 µM), for inactives: at the highest dose activity change, negative = inhibition, most hits filed as inhibitors; Q27686; active = well fitted curve in the direction sought with a large enough effect; inconclusive = small, poorly fitted or top-dose-only effect, or another doubt; inactive = no such curve, though single readings can be large; an effect the other way counts as inactive or inconclusive; also: potency is read from the fitted curve at half-maximal effect; % is scaled to controls: 0 for no effect and ±100 for the full control effect
Target sequence (Q27686 whole entry, looked up): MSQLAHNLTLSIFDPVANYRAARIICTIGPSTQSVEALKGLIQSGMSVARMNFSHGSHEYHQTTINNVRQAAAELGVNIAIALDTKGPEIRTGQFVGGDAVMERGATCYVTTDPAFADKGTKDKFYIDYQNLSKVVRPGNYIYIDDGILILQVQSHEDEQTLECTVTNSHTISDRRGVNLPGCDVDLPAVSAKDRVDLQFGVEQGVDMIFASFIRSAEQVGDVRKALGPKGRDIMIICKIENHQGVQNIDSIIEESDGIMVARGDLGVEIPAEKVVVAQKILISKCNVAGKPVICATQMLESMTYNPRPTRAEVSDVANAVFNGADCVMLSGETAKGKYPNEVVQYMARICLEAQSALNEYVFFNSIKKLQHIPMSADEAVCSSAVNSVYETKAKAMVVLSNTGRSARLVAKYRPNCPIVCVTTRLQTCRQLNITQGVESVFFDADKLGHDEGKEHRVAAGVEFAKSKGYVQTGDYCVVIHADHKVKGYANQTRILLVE
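Purified LmPK (0.1 nM) converted ADP (0.1 mM) to ATP with PEP (0.5 mM) in imidazole buffer pH 7.2 with KCl and MgCl2, 1 h at room temperature. ATP was read by Kinase-Glo luminescence; data normalized to uninhibited and no-enzyme controls.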
NS1 inh: influenza NS1 inhibition; 270,000 tested, 0.4% active; Potency, µM (doses to about 46.1 µM), for inactives: at the top dose activity, positive = more growth; AID 2326; also: potency is read from the fitted curve at half-maximal effect; actives are rising curves; nearly all actives have a fitted effect of over 50% in size
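Compounds were scored for reversing the slow growth caused by influenza A NS1 in S. cerevisiae, measured by optical density at 600 nm. Assay medium contained 2% galactose at pH 6.0; NS1-free yeast of the same strain were the positive control.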
TbPYK inhibitor: inhibitors of Trypanosoma brucei pyruvate kinase; 410,000 tested, 0.12% active; AID 624173; TbPYK enzyme, Kinase-Glo Plus ATP luminescence, 45 min; Potency, µM (series often up to 76.8 µM), inactives show at the top dose activity, negative = inhibition, hits mostly inhibitors; active = well fitted curve in the direction sought with a large enough effect; inconclusive = small, poorly fitted or top-dose-only effect, or another doubt; inactive = no such curve, though single readings can be large; an effect the other way counts as inactive or inconclusive; also: potency is read from the fitted curve at half-maximal effect; % is scaled to controls: 0 for no effect and ±100 for the full control effect; nearly all actives have a fitted effect of over 50% in size
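TbPYK + substrate in 50 mM TEA pH 7.2, 100 mM KCl, 10 mM MgCl2, 0.05% BSA, 0.01% Tween-20; cpd pinned; ADP 130 uM final; 45 min RT; Kinase-Glo Plus 10 min; luminescence endpoint.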
Cycloheximide cs: affects cycloheximide protein synthesis inhibition readout, counter-screen; max response, %; cell reporter, cycloheximide protein synthesis inhibition counterscreen; 300,000 tested, 12% active; AID 2314; in the data active = max response mostly above about 13%, no sharp cut-off; inactive = mostly below about 14%; also: read at 38.3 µM for the half of the compounds with a filed dose; 0% is about no effect
Shiga inhibitor: inhibitors of Shiga toxin in Vero cells; Vero cells, Shiga toxin protein synthesis inhibition reporter; inhibition, % at 38.7 µM; 290,000 tested, 9.2% active; AID 2315; in the data active = inhibition mostly above about 28%, no sharp cut-off; inactive = mostly below about 43%; also: 0% is about no effect
SARS PLP yeast: blocks SARS-CoV papain-like protease in a yeast assay; AID 485353; Potency, µM (series often up to 32.9 µM), for inactives: at the highest dose activity, positive = growth rescue, usual class: activators; 330,000 tested, 0.19% active; S. cerevisiae expressing SARS-CoV PLpro, growth rescue; also: potency is read from the fitted curve at half-maximal effect; 0% is about no effect; nearly all actives have a fitted effect of over 55% in size
Numbers without * were called inactive; ? = inconclusive; · = no result given; + = active, no number. Unless noted, calls follow the shape of the full dose curve.

SMILES | LmPK inhibitor | NS1 inh | TbPYK inhibitor | Cycloheximide cs | Shiga inhibitor | SARS PLP yeast
O=C(CSc1nc2ccccc2s1)Nc1ccc(N2CCOCC2)c(Cl)c1 | 3.8% | 8.9% | -13.5% | 1.0 | 12.0 | -26.6%
O=C1OCC2=C1C(c1cccc(Cl)c1)CC(=O)N2c1ccc(C(F)(F)F)cc1 (stereo not drawn) | · | · | 0.3% | · | · | ·
O=C(c1cccc(F)c1)N1CCC2(CCCN(c3ccncc3)C2)CC1 | · | · | -4.2% | · | · | ·
CCc1ccc(C(=O)Nc2cc(C)on2)o1 | -4.5% | -24.3% | 5.8% | 25.2 | 88.6* | -0.1%
CC(=O)c1ccc(S(=O)(=O)NC2CC(=O)N(c3ccc(Cl)cc3)C2)cc1 (stereo not drawn) | · | · | -0.2% | · | · | -4.1%
COc1ccc(-c2nc3sc(CCNC(=O)Cc4ccccc4)c(C)n3n2)cc1 | · | · | 11.8% | · | · | ·
COc1cc(NS(=O)(=O)c2ccc(Nc3nc(-c4cccc([N+](=O)[O-])c4)cs3)cc2)nc(OC)n1 | 5.0% | -1.5% | -17.8% | -2.1 | -2.2 | 14.1%
CN(C)c1ccc(/C=N/NC(=O)c2ccc3c(c2)OCCO3)cc1 | -8.3% | -64.6% | -6.4% | 34.3* | 48.4* | -9.0%
O=C(Nc1ccc(-c2nc3ccccc3s2)c(O)c1)c1ccc(Br)cc1 | · | · | 17.0% | · | · | ·
O=C(CSc1cccs1)NCCc1ccccc1 | -0.5% | 6.8% | -3.9% | 41.6* | + | -1.7%
Cc1cc(S(=O)(=O)Nc2cc3c(cc2NCc2ccccc2)n(C)c(=O)n3C)ccc1F | · | · | -7.0% | · | · | ·
CCCCOc1ccc(-c2nnn(CC(=O)NCc3ccco3)n2)cc1 | 0.2% | -4.6% | 1.8% | 30.8* | 68.9* | -3.0%
C/C(=C\C(=O)c1cccnc1)Nc1ccc(O)cc1 | 5.1% | 1.2% | -6.0% | 27.6* | 26.2* | -6.9%
N#Cc1c(/N=C\c2ccc(O)c([N+](=O)[O-])c2)sc2c1CCCC2 | 6.0% | 0.8% | 3.2% | 43.7* | 44.7 | -1.9%
O=C(Cc1ccccc1[N+](=O)[O-])NCc1ccc2c(c1)OCO2 | -22.7% | 9.5% | -1.3% | 58.3* | 69.0* | 1.5%
Cc1ccccc1COc1ccc(/C=N/NC(=O)c2nnn(-c3nonc3N)c2CN2CCC(C)CC2)cc1 | 3.6% | -21.7% | -3.1% | 20.9* | 24.5 | 13.7%
COc1cc2nc(Nc3ccc(C)c(Cl)c3)nc(N)c2cc1OC | -0.4% | -3.4% | -0.9% | 10.9 | 20.0 | -10.0%
COC(=O)CSc1nc(NC(C)(C)C)nc(N(C)C)n1 | 2.4% | · | 0.5% | 33.0* | 106.9 | 2.0%
Cc1cc2nccc(-c3ccc(Cl)cc3Cl)n2n1 | 11.5% | -0.6% | 0.1% | 1.8 | 2.2 | 0.3%
CCC/C=N/NC(=O)c1ccccc1O | 4.9% | -0.5% | -9.3% | 17.7* | 47.5* | -1.9%
COC1c2ccccc2C(=O)N1CCc1ccc(Cl)cc1 (stereo not drawn) | -0.3% | -20.4% | -0.7% | 15.8* | 41.4* | -2.2%
CCOc1cc(C(=O)Nc2ccc3c(c2)OCO3)ccc1OC(F)F | 3.5% | -30.9% | 0.0% | 23.0* | 52.1 | -15.3%
CN(C)/C=C1/Oc2c(ccc3ccccc23)C1=O | 0.6% | · | 1.0% | 17.9 | 25.9 | 1.9%
Cc1ccc(C(=O)Nn2cnc3ccccc3c2=O)cc1C | -0.7% | 2.7% | 4.2% | 44.4* | 82.9* | -1.7%
CCCNC(=O)C1CCC(Cn2c(=O)c3sccc3n(CC(=O)N3CCC(C)CC3)c2=O)CC1 (stereo not drawn) | · | · | 0.6% | · | · | ·
SMILES | LmPK inhibitor | NS1 inh | TbPYK inhibitor | Cycloheximide cs | Shiga inhibitor | SARS PLP yeast
O=C(/C=C/c1ccccc1)NC(=S)Nc1ccccc1 | -2.6% | -13.4% | -2.4% | 25.2* | · | 8.0%
O=C(N/N=C/C=C\c1ccccc1)c1cnccn1 | 3.0% | · | 5.5% | 10.2 | 38.3 | -0.3%
C/C(=N\NC(=O)c1ccc(O)cc1)c1cccc(NC(=O)c2ccccc2C)c1 | -12.5% | -1.9% | -6.9% | 25.3* | 28.1* | -2.9%
CCCCOc1ccc(C(=O)Nc2ccc3c(c2)OCO3)cc1 | -1.0% | · | -1.8% | 17.8* | 24.4 | 0.1%
CC(C)C(=O)Nc1nc(-c2ccc([N+](=O)[O-])cc2)cs1 | 0.8% | 1.8% | -3.2% | 19.1 | 39.7 | 1.1%
COc1ccc(-c2nc3c(Cl)cc(C(F)(F)F)cn3c2Cc2cccc(F)c2)cc1OC | · | · | 3.9% | · | · | ·
COc1nc(-c2ccc(C)cc2)ccc1-c1noc(-c2ccccc2Br)n1 | · | · | 1.2% | · | · | ·
COc1ccc(Br)cc1CN(C)C(=O)c1ccccc1OCc1c(C)noc1C | · | · | -17.7% | · | · | 0.9%
CC(=O)Nc1nc(-c2ccc(-c3ccccc3)cc2)cs1 | · | · | -11.6% | · | · | ·
Clc1cccc(OCCCn2ccnc2)c1 | -0.7% | -4.8% | -2.4% | 1.8 | -1.2 | -2.3%
O=C(CSc1nnc(-c2cccc(Cl)c2)o1)Nc1ccc2c(c1)OCCO2 | -3.7% | 16.2% | -3.9% | 15.5 | 36.1* | -12.0%
N#Cc1ccc(NC(=O)c2cc3cc4c5c(c3oc2=N)CCCN5CCC4)cc1 | · | 0.7% | · | · | · | ·
Nc1cccc(-c2nc3cc(S(=O)(=O)c4ccc5oc(-c6cccc(N)c6)nc5c4)ccc3o2)c1 | 0.1% | 19.7% | 1.5% | 4.1 | 19.6 | -3.0%
CSc1nc(NCCOCCO)c2sc3nc(-c4ccco4)c4c(c3c2n1)CCC4 | -1.5% | ? | 3.3% | -1.3 | 20.6 | 1.2%
NC(=O)c1ccccc1OCc1nc2ccccc2s1 | -13.3% | -2.1% | -0.9% | 33.6* | 97.3* | -0.5%
Cc1nc(-c2ccccc2)nc(Cl)c1Cl | -13.6% | · | -0.6% | 1.8 | 13.4 | 0.0%
Cc1cc(C(=O)OCc2nc3ccccc3s2)c(C)o1 | -4.5% | -18.0% | -6.9% | 52.7* | 105.2* | ·
CCc1cccc(NC(=O)CCc2c(C)nn(-c3ccc(N4CCOCC4)nn3)c2C)c1 | 3.4% | 1.6% | -9.0% | 26.0* | 26.8 | 1.5%
COC(OC)c1ccnc(-c2ccc(OC(=O)c3ccc(F)cc3)cc2)n1 | -0.5% | · | -2.0% | 19.6 | 24.5 | -6.0%
COc1ccc(/C=C2/C(=O)N(c3ccccc3)N=C2C)cc1 | · | · | 0.6% | · | · | ·
Clc1ccc(-c2cc(COc3ccccc3)on2)cc1 | 10.6% | · | -2.6% | 38.3* | 104.7* | 0.5%
CC(C)(C)c1ccc(C(=O)NCCNC(=O)c2ccco2)cc1 | -1.0% | 17.9% | 0.6% | 2.2 | 28.0 | 1.3%
COc1ccc(C(=O)NNC(=S)NC(=O)c2ccc(OC)cc2)cc1 | 8.6% | -72.0% | -13.2% | 5.4 | · | -9.0%
Cc1ccc(-c2nc3ccccc3s2)cc1NC(=O)c1cc(-n2cnnc2)ccc1Cl | 0.1% | 17.0% | 2.5% | 38.4* | 85.5* | 0.4%
CC(=O)c1c(C)[nH]c(C(=O)NCCc2cccc(C)c2)c1C | 1.9% | -17.5% | -3.9% | 44.8* | 79.9* | -10.1%

High-throughput results (PubChem)
